# From ChEMBL document CHEMBL2218924, “A broad activity screen in support of a chemogenomic map for kinase signalling research and drug discovery” (Biochem J, 2013)
# What was measured:
# [1] = biological target: Homeodomain-interacting protein kinase 3 (Homo sapiens) (UniProt Q9H422); conditions: at 10 µM
# [2] = biological target: T1, Serine/threonine-protein kinase haspin (Homo sapiens) (UniProt Q8TF76); conditions: at 10 µM
# T1 sequence (whole entry): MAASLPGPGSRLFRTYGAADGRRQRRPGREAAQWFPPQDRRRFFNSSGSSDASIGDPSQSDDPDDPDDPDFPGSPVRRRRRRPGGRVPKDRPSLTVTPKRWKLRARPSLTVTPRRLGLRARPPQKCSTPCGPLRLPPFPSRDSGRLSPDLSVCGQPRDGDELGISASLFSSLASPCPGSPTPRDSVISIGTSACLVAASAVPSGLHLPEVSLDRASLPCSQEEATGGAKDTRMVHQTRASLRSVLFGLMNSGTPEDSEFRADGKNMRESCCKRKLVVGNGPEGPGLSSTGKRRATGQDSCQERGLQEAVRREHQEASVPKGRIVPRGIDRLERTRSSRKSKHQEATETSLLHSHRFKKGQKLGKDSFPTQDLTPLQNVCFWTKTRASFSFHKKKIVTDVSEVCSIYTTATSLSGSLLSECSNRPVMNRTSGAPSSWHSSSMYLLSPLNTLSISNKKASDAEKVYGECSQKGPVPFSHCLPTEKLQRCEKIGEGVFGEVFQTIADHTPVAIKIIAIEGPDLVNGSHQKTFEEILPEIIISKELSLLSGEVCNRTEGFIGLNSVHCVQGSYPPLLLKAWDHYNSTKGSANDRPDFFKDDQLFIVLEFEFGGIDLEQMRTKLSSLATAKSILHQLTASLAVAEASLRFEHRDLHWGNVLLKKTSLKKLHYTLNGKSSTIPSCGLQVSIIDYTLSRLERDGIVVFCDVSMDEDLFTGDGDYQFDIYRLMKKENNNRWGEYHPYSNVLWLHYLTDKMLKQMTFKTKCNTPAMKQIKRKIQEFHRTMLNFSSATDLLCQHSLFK
# [3] = biological target: Tyrosine-protein kinase HCK (Homo sapiens) (UniProt P08631); conditions: at 1 µM
# [4] = biological target: Tyrosine-protein kinase HCK (Homo sapiens) (UniProt P08631); conditions: at 10 µM
# [5] = biological target: Tyrosine-protein kinase HCK (Homo sapiens) (UniProt P08631); conditions: at 1 µM; remark: listed apart in the source
# [6] = biological target: Tyrosine-protein kinase HCK (Homo sapiens) (UniProt P08631); conditions: at 10 µM; remark: listed apart in the source
# [7] = biological target: Insulin-like growth factor 1 receptor (Homo sapiens) (UniProt P08069); conditions: at 1 µM
# [8] = biological target: Insulin-like growth factor 1 receptor (Homo sapiens) (UniProt P08069); conditions: at 10 µM
# [9] = biological target: Protein kinase C theta type (Homo sapiens) (UniProt Q04759); conditions: at 1 µM
# [10] = biological target: Protein kinase C theta type (Homo sapiens) (UniProt Q04759); conditions: at 10 µM
# [11] = biological target: T2, Serine/threonine-protein kinase D2 (Homo sapiens) (UniProt Q9BZL6); conditions: at 1 µM
# T2 sequence (whole entry): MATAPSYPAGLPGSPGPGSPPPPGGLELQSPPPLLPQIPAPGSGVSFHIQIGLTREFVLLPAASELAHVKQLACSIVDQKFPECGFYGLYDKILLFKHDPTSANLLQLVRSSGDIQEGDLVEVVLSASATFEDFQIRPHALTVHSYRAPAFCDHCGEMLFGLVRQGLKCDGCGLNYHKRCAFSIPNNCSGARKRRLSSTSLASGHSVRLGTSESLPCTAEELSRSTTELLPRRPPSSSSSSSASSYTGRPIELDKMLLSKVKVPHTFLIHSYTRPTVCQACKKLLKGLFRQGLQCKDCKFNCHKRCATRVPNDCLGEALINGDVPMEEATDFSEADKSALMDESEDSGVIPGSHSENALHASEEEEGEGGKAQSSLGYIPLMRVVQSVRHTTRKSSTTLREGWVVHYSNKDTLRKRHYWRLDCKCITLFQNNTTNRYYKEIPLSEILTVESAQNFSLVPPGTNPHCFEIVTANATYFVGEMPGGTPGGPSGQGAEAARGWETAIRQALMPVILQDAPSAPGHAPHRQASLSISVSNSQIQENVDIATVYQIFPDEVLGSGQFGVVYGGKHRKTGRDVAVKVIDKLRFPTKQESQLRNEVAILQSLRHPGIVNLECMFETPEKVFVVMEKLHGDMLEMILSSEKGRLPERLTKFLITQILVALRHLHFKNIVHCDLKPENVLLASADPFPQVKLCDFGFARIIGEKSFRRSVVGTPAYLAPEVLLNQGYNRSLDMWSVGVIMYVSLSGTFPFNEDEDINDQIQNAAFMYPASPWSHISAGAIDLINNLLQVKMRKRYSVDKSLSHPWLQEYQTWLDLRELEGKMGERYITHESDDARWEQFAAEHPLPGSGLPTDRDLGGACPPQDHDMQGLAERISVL
# [12] = biological target: T2, Serine/threonine-protein kinase D2 (Homo sapiens); conditions: at 10 µM
# [13] = biological target: T1, Serine/threonine-protein kinase haspin (Homo sapiens); conditions: at 1 µM
# [14] = biological target: T3, Protein kinase C zeta type (Homo sapiens) (UniProt Q05513); conditions: at 10 µM
# T3 sequence (whole entry): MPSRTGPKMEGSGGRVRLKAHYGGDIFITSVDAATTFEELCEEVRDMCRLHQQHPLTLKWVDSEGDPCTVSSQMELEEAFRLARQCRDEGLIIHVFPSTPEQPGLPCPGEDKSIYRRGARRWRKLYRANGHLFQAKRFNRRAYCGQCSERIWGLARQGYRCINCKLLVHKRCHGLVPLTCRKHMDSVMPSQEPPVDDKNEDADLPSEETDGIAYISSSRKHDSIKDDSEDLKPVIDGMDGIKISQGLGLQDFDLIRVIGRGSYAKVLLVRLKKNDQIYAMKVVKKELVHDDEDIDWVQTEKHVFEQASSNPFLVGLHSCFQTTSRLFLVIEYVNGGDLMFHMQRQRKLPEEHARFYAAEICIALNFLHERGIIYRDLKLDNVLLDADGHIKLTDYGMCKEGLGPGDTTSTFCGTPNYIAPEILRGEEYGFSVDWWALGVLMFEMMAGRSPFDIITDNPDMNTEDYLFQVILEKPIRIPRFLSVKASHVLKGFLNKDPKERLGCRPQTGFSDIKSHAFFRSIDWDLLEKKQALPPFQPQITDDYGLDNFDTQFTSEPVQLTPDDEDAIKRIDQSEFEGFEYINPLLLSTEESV
# [15] = biological target: Protein kinase C eta type (Homo sapiens) (UniProt P24723); conditions: at 1 µM
# [16] = biological target: Protein kinase C eta type (Homo sapiens) (UniProt P24723); conditions: at 10 µM
# [17] = biological target: T4, Protein kinase C iota type (Homo sapiens) (UniProt P41743); conditions: at 1 µM
# T4 sequence (whole entry): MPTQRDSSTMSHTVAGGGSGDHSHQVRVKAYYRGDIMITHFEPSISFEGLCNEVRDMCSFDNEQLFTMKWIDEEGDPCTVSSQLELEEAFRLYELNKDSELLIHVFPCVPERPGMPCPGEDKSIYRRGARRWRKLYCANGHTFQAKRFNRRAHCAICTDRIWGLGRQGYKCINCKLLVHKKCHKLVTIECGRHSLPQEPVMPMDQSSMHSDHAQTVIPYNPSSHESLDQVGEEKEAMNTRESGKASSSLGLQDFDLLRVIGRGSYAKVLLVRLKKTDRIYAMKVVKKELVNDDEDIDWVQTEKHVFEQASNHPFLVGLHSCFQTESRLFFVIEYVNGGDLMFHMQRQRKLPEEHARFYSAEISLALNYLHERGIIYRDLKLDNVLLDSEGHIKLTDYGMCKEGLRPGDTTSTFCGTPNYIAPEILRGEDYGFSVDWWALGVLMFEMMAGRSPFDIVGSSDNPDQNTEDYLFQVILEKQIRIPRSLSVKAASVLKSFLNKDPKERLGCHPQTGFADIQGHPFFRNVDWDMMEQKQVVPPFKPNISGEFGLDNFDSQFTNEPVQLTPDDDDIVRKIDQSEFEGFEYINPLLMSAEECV
# [18] = biological target: T4, Protein kinase C iota type (Homo sapiens); conditions: at 10 µM
# [19] = biological target: T5, Serine/threonine-protein kinase D1 (Homo sapiens) (UniProt Q15139); conditions: at 1 µM
# T5 sequence (whole entry): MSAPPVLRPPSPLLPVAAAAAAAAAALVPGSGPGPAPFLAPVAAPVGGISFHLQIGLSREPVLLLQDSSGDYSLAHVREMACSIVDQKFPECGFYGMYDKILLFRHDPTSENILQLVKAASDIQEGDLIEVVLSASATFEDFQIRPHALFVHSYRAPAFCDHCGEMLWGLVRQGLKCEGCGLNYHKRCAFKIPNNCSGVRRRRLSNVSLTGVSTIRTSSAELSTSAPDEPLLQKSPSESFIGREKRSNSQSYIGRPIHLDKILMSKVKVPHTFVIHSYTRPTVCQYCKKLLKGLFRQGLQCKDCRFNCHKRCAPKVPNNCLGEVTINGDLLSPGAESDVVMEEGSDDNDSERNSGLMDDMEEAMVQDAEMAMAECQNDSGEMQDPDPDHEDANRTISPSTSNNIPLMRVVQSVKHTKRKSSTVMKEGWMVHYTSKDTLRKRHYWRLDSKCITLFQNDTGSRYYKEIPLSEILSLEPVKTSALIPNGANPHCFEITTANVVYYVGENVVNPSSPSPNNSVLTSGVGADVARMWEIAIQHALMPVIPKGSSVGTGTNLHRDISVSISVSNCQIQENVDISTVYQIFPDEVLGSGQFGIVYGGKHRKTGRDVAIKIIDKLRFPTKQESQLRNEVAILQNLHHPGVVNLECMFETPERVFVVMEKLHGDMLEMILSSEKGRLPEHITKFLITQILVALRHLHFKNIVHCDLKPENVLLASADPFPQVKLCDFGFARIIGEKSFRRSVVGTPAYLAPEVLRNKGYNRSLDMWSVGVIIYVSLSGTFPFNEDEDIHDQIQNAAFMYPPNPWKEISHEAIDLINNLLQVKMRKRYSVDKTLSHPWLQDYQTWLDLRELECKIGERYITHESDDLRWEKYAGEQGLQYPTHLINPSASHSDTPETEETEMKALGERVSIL
# [20] = biological target: T5, Serine/threonine-protein kinase D1 (Homo sapiens); conditions: at 10 µM
# Homeodomain-interacting protein kinase 3 (Homo sapiens), sequence (Q9H422 whole entry, looked up): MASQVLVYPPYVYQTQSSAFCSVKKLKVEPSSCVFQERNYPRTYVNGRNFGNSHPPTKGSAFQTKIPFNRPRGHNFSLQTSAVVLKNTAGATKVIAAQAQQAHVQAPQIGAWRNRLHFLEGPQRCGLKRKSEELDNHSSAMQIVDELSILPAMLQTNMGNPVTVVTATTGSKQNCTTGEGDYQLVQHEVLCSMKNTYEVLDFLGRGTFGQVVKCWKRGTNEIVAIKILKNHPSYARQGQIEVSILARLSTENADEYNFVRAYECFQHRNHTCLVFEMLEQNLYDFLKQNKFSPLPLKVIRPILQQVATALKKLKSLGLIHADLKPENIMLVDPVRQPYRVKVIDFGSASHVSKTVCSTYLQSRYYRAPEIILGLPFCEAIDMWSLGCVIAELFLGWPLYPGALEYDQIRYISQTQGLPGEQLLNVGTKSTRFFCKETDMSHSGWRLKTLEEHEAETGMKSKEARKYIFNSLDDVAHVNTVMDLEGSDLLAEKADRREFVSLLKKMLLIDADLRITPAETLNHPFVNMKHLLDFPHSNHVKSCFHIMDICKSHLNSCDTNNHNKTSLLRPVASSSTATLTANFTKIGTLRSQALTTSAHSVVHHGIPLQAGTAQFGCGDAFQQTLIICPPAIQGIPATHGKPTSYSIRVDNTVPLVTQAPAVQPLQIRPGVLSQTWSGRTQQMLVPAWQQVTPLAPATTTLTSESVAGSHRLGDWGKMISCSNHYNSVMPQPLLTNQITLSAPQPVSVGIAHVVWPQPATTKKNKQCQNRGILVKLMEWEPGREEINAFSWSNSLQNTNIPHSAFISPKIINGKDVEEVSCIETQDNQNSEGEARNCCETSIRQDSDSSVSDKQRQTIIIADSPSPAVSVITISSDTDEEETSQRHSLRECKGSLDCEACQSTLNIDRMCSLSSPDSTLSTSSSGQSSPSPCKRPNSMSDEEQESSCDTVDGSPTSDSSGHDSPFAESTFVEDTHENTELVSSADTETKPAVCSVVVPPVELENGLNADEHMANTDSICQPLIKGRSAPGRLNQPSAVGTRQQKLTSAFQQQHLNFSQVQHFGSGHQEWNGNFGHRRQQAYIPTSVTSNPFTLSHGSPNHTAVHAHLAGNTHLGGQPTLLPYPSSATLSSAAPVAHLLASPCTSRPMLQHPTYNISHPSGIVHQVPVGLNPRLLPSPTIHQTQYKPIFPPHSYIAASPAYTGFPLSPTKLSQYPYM
# Insulin-like growth factor 1 receptor (Homo sapiens), sequence (P08069 31-736 limits assumed): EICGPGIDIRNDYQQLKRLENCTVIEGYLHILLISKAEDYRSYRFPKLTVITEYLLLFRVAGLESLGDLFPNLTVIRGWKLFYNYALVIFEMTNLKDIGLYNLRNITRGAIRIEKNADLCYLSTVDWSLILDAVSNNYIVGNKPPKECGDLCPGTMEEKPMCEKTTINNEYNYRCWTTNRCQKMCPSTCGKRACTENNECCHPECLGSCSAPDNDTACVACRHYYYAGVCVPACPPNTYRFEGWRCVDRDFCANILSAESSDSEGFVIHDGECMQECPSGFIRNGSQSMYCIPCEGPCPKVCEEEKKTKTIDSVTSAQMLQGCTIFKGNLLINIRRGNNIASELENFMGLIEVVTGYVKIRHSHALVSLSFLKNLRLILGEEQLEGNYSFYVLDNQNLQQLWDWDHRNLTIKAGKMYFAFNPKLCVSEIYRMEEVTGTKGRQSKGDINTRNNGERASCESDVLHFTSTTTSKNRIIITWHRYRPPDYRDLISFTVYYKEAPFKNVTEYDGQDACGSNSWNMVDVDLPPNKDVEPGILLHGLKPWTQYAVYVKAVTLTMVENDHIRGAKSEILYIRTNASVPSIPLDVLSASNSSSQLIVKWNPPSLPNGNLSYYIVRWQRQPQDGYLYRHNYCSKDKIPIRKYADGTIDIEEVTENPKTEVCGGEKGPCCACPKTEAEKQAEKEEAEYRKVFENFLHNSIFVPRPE
# Insulin-like growth factor 1 receptor (Homo sapiens), sequence (P08069 741-1367 limits assumed): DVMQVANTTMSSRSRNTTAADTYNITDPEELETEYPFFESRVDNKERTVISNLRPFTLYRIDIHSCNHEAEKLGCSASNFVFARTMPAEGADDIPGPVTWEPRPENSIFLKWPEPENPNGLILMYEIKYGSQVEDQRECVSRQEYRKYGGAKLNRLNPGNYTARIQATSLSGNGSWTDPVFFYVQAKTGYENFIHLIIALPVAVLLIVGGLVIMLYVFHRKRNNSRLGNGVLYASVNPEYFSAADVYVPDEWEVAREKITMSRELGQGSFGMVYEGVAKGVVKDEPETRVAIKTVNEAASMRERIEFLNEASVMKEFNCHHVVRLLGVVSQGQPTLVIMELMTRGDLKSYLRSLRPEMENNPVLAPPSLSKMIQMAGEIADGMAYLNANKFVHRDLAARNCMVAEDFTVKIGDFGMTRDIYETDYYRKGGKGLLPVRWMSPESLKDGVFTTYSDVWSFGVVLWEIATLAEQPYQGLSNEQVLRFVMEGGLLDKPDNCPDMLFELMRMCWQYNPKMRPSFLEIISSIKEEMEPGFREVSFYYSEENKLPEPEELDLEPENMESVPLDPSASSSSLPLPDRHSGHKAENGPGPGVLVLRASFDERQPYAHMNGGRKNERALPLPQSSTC
# Protein kinase C eta type (Homo sapiens), sequence (P24723 whole entry): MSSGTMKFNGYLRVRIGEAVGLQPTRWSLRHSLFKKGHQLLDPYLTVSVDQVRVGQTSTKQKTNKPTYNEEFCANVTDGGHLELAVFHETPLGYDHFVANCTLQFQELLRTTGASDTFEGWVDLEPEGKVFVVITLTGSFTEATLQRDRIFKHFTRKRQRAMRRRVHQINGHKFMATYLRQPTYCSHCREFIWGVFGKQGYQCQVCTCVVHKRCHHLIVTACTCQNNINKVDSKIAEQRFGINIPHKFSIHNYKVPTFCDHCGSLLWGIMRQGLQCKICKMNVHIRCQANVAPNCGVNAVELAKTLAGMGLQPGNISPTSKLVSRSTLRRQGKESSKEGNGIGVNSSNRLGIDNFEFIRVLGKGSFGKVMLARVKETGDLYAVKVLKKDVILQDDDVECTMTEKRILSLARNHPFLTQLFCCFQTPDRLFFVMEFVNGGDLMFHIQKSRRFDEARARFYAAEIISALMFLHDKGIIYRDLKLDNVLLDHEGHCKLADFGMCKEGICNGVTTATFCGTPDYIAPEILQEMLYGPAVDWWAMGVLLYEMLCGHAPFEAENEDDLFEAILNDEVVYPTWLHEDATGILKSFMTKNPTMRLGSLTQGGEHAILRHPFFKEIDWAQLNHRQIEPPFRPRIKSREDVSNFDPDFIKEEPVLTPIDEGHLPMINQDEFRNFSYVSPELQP
# Protein kinase C theta type (Homo sapiens), sequence (Q04759 whole entry, looked up): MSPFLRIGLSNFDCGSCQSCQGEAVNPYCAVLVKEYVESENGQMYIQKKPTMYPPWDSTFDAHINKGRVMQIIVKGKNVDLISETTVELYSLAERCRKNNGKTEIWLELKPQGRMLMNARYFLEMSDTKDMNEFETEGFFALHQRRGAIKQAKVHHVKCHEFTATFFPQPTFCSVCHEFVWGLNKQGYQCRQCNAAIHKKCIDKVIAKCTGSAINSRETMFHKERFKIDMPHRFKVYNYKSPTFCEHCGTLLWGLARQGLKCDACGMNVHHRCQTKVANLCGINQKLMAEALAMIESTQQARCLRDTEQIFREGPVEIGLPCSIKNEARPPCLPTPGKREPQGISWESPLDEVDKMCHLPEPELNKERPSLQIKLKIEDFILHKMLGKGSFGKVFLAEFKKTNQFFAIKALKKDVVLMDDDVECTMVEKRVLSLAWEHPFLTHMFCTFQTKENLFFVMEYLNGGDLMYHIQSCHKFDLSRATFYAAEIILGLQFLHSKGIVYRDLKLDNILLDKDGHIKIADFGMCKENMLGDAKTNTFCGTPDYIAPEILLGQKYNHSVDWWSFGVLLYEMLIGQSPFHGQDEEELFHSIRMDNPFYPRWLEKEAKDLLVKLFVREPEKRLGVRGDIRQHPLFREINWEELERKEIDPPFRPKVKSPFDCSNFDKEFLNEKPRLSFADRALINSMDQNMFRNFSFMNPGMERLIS
# Tyrosine-protein kinase HCK (Homo sapiens), sequence (P08631 2-526 limits assumed): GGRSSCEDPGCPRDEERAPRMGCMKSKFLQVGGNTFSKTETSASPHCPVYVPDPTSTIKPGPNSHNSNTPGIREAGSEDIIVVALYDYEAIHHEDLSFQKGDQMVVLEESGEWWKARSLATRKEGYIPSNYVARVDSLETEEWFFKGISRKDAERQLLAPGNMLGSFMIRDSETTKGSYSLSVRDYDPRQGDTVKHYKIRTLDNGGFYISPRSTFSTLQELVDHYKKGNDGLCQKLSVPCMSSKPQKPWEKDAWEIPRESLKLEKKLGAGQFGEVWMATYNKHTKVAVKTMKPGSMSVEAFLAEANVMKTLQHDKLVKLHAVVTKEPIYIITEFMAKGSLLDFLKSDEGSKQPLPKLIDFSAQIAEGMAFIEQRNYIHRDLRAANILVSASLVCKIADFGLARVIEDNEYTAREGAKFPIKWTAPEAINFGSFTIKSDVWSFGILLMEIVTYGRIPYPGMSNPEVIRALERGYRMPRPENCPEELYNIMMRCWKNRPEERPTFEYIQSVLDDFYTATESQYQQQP
Structure (SMILES),residual activity [1] [%],residual activity [2] [%],residual activity [3] [%],residual activity [4] [%],residual activity [5] [%],residual activity [6] [%],residual activity [7] [%],residual activity [8] [%],residual activity [9] [%],residual activity [10] [%],residual activity [11] [%],residual activity [12] [%],residual activity [13] [%],residual activity [14] [%],residual activity [15] [%],residual activity [16] [%],residual activity [17],residual activity [18] [%],residual activity [19] [%],residual activity [20] [%]
O=C(CCCc1ccc(-c2ccccc2F)cc1)Nc1ccc(O)cc1,98,98,96,62,106,89,104,100,100,105,110,98,,,,,,,,
Nc1ncnc2[nH]nc(Nc3ccc(F)cc3)c12,,53,37,16,56,11,127,94,107,92,106,,78,98,110,104,113% (inactive),109,81,64
CCN1/C(=C/C(C)=O)Sc2ccc(OC)cc21,75,4,76,71,,,70,,,,,70,17,,,,,,59,18
CCN(CC)CCNC(=O)c1c(C)[nH]c(/C=C2\C(=O)Nc3ccc(Cl)cc32)c1C,-5,12,13,3,9,0,135,13,,,73,16,43,,,,,,38,4
O=C1Nc2ccc(Cl)cc2/C1=C/c1cc(Cl)c(O)c(Cl)c1,46,1,61,15,86,53,126,,99,76,98,56,12,,95,79,85% (inactive),83,,
O=C1NC(=O)C(c2cn(CCCO)c3ncccc23)=C1c1cnccn1,,55,66,48,95,96,138,124,97,77,,,69,,,87,,,,
CN(C)S(=O)(=O)c1ccc2c(c1)/C(=C/c1cc3c([nH]1)CCCC3)C(=O)N2,86,,10,10,73,74,,134,93,72,,,127,,,,99% (inactive),114,91,
O=C1C(Cl)=C(N2C(=O)CCC2=O)C(=O)c2ccccc21,86,,71,63,91,,93,130,92,85,99,100,96,,68,24,118% (inactive),55,72,76
Oc1cccc(-c2nc(N3CCOCC3)c3oc4ncccc4c3n2)c1,59,32,,68,,,131,,84,86,,,76,,,,89% (inactive),,97,89
CC(C)(C)c1nc2c3ccc(F)cc3c3c(=O)[nH]ccc3c2[nH]1,45,34,49,31,68,60,119,,,,40,22,74,,,,,,8,16
COc1ccc2c(c1)c(C1=C(c3c[nH]c4ccccc34)C(=O)NC1=O)cn2CCCN(C)C,22,56,65,53,98,72,134,104,3,1,98,102,98,27,10,2,,62,108,58
CC(C)(C)n1nc(Cc2cccc3ccccc23)c2c(N)ncnc21,97,16,32,3,43,,142,96,98,92,80,24,79,116,77,86,115% (inactive),82,22,
Nc1ncnc2c1c(-c1ccc(Oc3ccccc3)cc1)cn2C1CCCC1,97,44,2,1,1,-2,127,119,94,109,93,95,90,107,95,67,87% (inactive),76,,
CC(C)[C@H](CO)Nc1nc(Nc2cc(N)cc(Cl)c2)c2ncn(C(C)C)c2n1,73,20,27,5,50,9,118,92,77,23,96,99,57,,97,99,,89,99,81
O=C(NC(NC(=S)Nc1ccc(F)c([N+](=O)[O-])c1)C(Cl)(Cl)Cl)C(c1ccccc1)c1ccccc1 (configuration not stated),103,47,80,38,,,76,42,97,104,100,100,83,94,,90,,,,88
CCCCc1c(-c2ccc(OC)cc2)[nH]c2nccnc12,110,27,60,24,75,81,109,136,90,83,,,77,103,,,112% (inactive),,121,84
